The source of these data is publication PMC7862700, “An all-to-all approach to the identification of sequence-specific readers for epigenetic DNA modifications on cytosine”.

Holding throughout (test): DAPPL (digital affinity profiling via proximity ligation, sequencing); 10 mM Tris-HCl pH 7.5, 50 mM NaCl, 1 mM DTT, 4% glycerol, room temperature, 30 min; GST-TFs on glutathione beads, 16-mer random dsDNA library, 0.1% formaldehyde crosslink after washing; high values mean tight binding
Common to all, as to settings: protein: recombinant; tags: N-terminal GST; dsDNA, one strand shown

Assay [1] deals with T1, ELK1 (Homo sapiens, UniProt P19419 1-428).
T1 sequence: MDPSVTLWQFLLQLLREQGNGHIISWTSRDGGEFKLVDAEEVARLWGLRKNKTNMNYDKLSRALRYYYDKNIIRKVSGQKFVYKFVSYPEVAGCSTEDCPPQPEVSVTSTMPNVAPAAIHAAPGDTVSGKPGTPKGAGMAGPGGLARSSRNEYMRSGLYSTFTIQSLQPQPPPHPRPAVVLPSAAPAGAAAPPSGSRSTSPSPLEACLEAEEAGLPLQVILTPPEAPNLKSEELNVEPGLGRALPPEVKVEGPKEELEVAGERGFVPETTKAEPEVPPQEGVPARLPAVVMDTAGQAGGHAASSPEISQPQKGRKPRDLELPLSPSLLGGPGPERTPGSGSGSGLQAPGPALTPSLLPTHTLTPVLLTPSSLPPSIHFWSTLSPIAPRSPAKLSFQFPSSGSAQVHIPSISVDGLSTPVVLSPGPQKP
Put shortly: (§1)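 Beads coated with glutathione captured GST-fused human transcription factors that had been expressed in yeast, and the factors were then given DNA barcodes and pooled with a tag-only sample. The pools were incubated with 200 nmole of a random double-stranded 16-mer DNA library in Tris/NaCl/DTT/glycerol buffer for 30 min at room temperature, washed, crosslinked with 0.1% formaldehyde and proximity-ligated with BsaI/T4 ligase at 37 °C for 1 h. PCR amplification and Illumina NextSeq500 sequencing came last. Binding signal is each hexamer's read frequency for a factor divided by its frequency for the tag-only sample.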

For assay [2], the target named is T2, GABPA (Homo sapiens, UniProt Q06546 1-454).
T2 sequence: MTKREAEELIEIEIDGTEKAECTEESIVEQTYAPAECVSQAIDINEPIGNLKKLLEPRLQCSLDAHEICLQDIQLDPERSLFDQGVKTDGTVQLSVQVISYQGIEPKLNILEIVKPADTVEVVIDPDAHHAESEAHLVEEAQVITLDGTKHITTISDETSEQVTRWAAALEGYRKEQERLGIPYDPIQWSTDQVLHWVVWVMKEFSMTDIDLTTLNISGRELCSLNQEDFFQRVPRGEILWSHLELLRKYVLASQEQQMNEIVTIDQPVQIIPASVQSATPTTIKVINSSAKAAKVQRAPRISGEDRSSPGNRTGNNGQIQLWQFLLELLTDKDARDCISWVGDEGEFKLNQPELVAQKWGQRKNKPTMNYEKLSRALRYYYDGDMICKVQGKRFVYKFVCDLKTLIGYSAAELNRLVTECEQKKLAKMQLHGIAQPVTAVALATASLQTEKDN
Put shortly:
as §1

Assay [3] has as its target T3, ERG (Homo sapiens, UniProt P11308 1-479).
T3 sequence: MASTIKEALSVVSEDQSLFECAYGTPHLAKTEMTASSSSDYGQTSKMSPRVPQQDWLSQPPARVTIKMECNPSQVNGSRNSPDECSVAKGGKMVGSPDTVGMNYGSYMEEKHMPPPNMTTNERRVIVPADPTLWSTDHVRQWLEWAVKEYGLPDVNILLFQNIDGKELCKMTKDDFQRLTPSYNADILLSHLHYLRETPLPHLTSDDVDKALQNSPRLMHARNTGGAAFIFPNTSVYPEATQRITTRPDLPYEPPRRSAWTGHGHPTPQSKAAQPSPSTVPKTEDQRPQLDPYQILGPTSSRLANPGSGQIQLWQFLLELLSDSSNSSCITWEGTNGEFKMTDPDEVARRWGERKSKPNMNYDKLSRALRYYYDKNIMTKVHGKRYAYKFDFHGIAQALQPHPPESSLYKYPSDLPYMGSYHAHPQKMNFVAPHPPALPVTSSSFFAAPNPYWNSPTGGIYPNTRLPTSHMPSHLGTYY
Put shortly:
as §1

Assay [4] deals with ELF1 (Homo sapiens, UniProt P32519 1-619). Put shortly: as §1
The target of assay [5] is T4, EHF (Homo sapiens, UniProt Q9NZC4 1-300).
T4 sequence: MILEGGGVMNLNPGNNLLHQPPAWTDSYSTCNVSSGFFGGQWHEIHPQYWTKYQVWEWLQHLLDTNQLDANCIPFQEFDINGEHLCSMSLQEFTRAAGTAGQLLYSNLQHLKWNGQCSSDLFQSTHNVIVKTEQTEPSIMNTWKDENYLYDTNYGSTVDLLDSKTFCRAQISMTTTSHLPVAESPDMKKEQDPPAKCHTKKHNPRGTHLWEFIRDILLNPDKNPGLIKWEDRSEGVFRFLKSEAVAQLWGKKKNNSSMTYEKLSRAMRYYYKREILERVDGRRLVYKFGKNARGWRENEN
A digest of the protocol:
as §1

The target in assay [6] is SPI1 (Homo sapiens, UniProt P17947 1-270). Put shortly: as §1
In assay [7] the target is SPIB (Homo sapiens, UniProt Q01892 1-262). A digest of the protocol:
as §1

Assay [8] has as its target T5, FEV (Homo sapiens, UniProt Q99581 1-238).
T5 sequence: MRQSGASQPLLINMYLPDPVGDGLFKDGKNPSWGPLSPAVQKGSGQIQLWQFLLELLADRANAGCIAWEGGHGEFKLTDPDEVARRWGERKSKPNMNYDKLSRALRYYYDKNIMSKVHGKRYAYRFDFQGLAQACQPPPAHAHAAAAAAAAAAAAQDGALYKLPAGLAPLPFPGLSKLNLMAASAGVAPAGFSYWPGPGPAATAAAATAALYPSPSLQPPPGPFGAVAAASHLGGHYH
Put shortly: as §1

The target in assay [9] is ETV5 (Homo sapiens, UniProt P41161 1-510). A digest of the protocol: as §1
Assay [10] has as its target ELF4 (Homo sapiens, UniProt Q99607 1-663). A digest of the protocol: as §1
Assay [11] concerns the target T6, ELK4 (Homo sapiens, UniProt P28324-2 1-405).
T6 sequence: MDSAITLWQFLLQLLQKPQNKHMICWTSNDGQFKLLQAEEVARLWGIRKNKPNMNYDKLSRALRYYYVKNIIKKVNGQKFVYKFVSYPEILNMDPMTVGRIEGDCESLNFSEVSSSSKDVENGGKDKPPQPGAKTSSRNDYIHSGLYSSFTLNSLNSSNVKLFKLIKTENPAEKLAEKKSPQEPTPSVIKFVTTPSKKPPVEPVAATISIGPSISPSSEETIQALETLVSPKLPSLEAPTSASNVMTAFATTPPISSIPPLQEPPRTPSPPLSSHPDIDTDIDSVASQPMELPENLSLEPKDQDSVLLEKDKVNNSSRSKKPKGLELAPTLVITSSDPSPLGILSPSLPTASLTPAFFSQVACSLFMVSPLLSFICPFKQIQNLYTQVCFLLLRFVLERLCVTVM
Put shortly: as §1

The target of assay [12] is T7, ETV2 (Homo sapiens, UniProt O00321 1-342).
T7 sequence: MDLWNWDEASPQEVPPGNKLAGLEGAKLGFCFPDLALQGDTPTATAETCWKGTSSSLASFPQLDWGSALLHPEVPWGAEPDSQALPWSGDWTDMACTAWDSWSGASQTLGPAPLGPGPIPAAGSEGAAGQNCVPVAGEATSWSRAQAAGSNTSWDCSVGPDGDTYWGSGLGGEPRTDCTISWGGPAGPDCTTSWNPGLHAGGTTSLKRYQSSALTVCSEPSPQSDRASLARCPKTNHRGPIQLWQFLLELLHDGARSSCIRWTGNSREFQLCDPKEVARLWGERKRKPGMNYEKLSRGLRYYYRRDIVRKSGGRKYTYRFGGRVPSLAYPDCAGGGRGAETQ
Put shortly: as §1

For assay [13], the target named is ETV1 (Homo sapiens, UniProt P50549 1-477). A digest of the protocol:
as §1

The target in assay [14] is T8, ERF (Homo sapiens, UniProt P50548 1-548).
T8 sequence: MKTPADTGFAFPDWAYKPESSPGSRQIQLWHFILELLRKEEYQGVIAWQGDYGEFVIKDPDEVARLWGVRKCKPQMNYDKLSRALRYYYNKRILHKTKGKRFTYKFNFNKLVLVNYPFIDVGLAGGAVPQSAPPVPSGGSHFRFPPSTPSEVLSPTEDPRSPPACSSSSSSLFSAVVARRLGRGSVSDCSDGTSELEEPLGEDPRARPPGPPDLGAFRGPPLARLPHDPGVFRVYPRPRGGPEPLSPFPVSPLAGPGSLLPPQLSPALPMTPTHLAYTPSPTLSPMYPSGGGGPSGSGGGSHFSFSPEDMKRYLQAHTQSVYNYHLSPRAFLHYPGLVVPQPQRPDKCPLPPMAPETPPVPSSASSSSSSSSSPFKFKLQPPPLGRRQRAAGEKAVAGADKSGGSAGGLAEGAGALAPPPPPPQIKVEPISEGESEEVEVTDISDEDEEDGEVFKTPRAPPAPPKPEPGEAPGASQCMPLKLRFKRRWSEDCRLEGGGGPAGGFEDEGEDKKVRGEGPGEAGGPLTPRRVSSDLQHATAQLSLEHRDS
A digest of the protocol:
as §1

Assay [15] has as its target T9, ETV3L (Homo sapiens, UniProt Q6ZN32 1-361).
T9 sequence: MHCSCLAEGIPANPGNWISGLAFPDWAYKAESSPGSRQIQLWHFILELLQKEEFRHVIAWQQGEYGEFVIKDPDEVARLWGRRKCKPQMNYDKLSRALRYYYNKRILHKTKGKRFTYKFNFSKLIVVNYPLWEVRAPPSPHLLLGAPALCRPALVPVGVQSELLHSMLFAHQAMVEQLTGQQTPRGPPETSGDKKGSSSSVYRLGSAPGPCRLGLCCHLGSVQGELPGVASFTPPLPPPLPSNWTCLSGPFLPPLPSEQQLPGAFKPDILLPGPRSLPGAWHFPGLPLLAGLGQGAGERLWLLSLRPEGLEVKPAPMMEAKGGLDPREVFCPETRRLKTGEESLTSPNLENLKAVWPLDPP
Put shortly: as §1

In assay [16] the target is T10, ETS2 (Homo sapiens, UniProt P15036 1-469).
T10 sequence: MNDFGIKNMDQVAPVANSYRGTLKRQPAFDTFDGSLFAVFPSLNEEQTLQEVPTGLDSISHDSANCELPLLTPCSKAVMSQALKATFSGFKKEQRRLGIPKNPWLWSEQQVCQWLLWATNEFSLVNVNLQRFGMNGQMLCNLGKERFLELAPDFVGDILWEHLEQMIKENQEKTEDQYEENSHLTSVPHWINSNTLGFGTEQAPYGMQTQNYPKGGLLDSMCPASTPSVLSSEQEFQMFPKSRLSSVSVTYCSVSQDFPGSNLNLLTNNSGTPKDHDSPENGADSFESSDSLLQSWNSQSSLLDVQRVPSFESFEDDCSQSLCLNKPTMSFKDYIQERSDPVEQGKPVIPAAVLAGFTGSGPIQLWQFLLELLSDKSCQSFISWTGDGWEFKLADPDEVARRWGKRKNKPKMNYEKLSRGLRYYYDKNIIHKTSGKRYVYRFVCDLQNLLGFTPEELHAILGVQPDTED
Put shortly: as §1

Assay [17] has as its target T11, SPDEF (Homo sapiens, UniProt O95238 1-335).
T11 sequence: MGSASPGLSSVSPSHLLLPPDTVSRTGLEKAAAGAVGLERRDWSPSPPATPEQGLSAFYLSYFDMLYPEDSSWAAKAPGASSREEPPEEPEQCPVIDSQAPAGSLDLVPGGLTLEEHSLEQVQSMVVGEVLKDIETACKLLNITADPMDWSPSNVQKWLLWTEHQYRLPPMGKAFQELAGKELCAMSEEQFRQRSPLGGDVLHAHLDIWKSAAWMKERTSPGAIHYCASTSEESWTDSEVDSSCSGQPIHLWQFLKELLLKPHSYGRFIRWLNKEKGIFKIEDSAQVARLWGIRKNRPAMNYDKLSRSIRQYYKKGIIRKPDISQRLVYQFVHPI
A digest of the protocol: as §1

In assay [18] the target is T12, ETV7 (Homo sapiens, UniProt Q9Y603 1-341).
T12 sequence: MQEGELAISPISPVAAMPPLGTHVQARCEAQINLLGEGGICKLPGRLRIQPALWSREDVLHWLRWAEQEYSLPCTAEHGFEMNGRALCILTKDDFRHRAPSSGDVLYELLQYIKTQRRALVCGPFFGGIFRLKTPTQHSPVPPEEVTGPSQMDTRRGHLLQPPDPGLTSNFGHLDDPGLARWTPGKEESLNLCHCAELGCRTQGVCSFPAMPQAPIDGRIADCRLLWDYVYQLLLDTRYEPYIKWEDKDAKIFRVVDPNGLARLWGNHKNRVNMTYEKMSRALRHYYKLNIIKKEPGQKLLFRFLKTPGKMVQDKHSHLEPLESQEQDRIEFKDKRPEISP
A digest of the protocol: as §1

The target in assay [19] is T13, ETV3 (Homo sapiens, UniProt P41162-2 1-143).
T13 sequence: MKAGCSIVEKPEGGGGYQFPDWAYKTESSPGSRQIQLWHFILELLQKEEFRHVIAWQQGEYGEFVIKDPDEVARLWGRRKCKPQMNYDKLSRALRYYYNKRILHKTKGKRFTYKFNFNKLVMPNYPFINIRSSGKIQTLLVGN
Put shortly: as §1

Assay [20] addresses ETV6 (Homo sapiens, UniProt P41212 1-452). Put shortly: as §1

Sequence of ELF4 (Q99607 whole entry): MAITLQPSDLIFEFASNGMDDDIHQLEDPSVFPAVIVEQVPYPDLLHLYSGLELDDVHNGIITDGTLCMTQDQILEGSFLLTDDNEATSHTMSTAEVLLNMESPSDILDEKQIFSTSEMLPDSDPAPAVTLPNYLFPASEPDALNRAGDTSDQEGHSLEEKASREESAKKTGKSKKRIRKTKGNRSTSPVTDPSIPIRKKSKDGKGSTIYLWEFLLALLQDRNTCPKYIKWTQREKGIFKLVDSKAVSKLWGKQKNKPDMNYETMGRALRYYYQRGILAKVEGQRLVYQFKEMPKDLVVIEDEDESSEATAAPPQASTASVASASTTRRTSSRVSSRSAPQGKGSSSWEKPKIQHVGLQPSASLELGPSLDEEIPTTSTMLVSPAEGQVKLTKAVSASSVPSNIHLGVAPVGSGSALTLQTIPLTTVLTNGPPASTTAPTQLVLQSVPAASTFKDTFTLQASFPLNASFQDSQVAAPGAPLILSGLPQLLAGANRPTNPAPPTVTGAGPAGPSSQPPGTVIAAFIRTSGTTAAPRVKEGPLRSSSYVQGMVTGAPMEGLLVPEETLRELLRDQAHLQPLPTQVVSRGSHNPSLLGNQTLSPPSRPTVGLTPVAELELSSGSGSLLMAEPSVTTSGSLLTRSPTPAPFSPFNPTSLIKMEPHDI
Sequence of SPIB (Q01892 whole entry): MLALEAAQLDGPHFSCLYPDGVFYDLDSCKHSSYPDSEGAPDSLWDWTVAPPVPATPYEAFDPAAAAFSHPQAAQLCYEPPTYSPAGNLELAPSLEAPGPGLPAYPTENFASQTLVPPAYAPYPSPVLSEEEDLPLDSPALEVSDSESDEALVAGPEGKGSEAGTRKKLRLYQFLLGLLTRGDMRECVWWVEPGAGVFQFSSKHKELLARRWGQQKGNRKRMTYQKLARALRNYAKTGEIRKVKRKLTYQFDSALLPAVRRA
Sequence of ETV1 (P50549 whole entry): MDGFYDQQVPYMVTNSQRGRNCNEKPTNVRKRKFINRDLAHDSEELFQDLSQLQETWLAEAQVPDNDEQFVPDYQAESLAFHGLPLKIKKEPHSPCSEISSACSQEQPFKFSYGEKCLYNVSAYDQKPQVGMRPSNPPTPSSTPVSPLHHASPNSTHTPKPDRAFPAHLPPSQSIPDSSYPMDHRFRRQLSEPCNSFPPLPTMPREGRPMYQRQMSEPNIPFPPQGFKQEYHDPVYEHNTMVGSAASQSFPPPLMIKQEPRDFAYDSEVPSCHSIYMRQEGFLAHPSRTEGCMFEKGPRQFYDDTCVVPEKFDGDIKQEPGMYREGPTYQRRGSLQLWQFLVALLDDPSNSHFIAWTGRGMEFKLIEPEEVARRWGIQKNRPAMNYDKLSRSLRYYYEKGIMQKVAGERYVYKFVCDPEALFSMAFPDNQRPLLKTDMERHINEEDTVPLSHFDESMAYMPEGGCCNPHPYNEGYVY
Sequence of ELF1 (P32519 whole entry): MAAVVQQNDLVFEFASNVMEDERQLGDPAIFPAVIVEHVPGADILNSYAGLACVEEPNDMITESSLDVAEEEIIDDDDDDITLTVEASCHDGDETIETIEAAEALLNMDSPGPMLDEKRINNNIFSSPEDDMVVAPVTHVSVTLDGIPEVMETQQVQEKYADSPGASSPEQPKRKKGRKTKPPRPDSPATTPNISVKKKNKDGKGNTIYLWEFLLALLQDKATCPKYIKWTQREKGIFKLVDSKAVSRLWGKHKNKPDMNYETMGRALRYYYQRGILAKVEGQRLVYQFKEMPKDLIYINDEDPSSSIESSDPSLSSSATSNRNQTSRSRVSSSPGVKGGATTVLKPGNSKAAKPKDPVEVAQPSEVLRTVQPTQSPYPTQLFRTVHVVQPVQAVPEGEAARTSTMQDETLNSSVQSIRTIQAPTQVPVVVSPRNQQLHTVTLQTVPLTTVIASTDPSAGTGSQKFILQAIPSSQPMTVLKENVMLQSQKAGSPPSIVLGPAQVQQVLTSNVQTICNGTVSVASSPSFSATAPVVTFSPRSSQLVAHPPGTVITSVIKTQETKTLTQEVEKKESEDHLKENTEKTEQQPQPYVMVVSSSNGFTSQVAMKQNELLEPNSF
Sequence of ETV6 (P41212 whole entry): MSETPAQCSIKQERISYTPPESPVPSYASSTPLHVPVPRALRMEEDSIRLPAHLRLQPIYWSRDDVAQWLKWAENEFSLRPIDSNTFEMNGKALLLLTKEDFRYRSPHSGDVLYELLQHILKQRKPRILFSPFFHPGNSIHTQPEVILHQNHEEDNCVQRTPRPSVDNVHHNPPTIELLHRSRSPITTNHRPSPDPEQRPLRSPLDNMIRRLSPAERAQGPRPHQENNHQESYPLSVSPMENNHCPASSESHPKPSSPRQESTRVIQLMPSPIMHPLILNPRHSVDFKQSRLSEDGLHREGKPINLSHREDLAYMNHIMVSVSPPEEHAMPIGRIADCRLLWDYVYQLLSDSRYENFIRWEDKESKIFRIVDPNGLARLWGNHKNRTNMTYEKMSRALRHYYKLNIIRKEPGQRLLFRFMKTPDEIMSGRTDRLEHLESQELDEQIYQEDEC
Sequence of ETV5 (P41161 whole entry): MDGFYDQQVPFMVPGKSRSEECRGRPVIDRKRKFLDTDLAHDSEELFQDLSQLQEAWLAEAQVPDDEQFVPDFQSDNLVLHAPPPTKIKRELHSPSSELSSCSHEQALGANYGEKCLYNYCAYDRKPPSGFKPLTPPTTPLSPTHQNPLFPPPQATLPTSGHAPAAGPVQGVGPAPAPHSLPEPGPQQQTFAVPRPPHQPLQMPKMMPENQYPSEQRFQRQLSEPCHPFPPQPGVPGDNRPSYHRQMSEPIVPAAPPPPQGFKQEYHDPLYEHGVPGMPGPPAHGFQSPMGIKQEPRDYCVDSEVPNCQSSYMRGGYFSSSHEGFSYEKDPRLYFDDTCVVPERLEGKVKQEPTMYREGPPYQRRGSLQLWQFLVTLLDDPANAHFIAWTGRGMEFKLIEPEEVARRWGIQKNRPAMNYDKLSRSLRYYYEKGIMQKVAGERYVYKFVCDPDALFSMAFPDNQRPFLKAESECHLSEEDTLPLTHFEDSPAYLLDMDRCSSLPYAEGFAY

With ACCATT, the binding signal in [1] is 1.11 fold enrichment (6-mer frequency, TF over GST control); in [2], 1.1 fold enrichment (6-mer frequency, TF over GST control); in [3], 1.12 fold enrichment (6-mer frequency, TF over GST control); in assay [4], 1.1 fold enrichment (6-mer frequency, TF over GST control); in assay [5] it was 1.11 fold enrichment (6-mer frequency, TF over GST control); in assay [6], 1.16 fold enrichment (6-mer frequency, TF over GST control). Also, the binding signal in assay [7] was 1.11 fold enrichment (6-mer frequency, TF over GST control); in [8] it was 1.15 fold enrichment (6-mer frequency, TF over GST control); in [9] it was 1.08 fold enrichment (6-mer frequency, TF over GST control); in [10] it was 1.19 fold enrichment (6-mer frequency, TF over GST control); in assay [11], 1.15 fold enrichment (6-mer frequency, TF over GST control); in assay [12], 1.26 fold enrichment (6-mer frequency, TF over GST control). In addition, the binding signal was 1.14 fold enrichment (6-mer frequency, TF over GST control) in assay [13]; 1.03 fold enrichment (6-mer frequency, TF over GST control) in assay [14]; 1.16 fold enrichment (6-mer frequency, TF over GST control) in assay [15]; 1.15 fold enrichment (6-mer frequency, TF over GST control) in [16]; 1 fold enrichment (6-mer frequency, TF over GST control) in assay [17]; 1.11 fold enrichment (6-mer frequency, TF over GST control) in [18]. The binding signal in [19] was 1.1 fold enrichment (6-mer frequency, TF over GST control); in assay [20] it was 1.14 fold enrichment (6-mer frequency, TF over GST control).
